# From the supplement of paper PMC10849652
# Of roughly 7,900 targets only a part is listed; those with a hit were picked by preference. About 0.6% of all pairs of compound and target were hits. Unmarked numbers belong to inactive results.
# Legend:
# Assay in all cases: log2 fold change, soluble protein after heating vs DMSO (PISA); higher = thermal stabilisation; K562 cells, 10 uM, 30 min; active = over 0.2 and 3.5 SD of the protein, either way, in both replicates (recomputed)
# bafetinib = compound: Cc1ccc(NC(=O)c2ccc(CN3CC[C@H](N(C)C)C3)c(C(F)(F)F)c2)cc1Nc1nccc(-c2cncnc2)n1 [bafetinib]
# Outline: (§1)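 Soluble protein was quantified by TMTpro 16plex LC-MS/MS after channel sums were equalised. It was obtained as the supernatant after 21,000xg for 90 min from pooled aliquots of K562 cells (2×10^6 cells/mL, 10 μM compound, 30 min) heated for 3 min across 48°C-58°C and extracted in PBS with 0.5% NP-40 at 4°C. Thermal stability values are relative to control samples and come from duplicates. They are given as log2 fold changes.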
# [1] = compound: Cc1cccc(CC(=O)N2CCc3c2ccc(-c2cn(C)c4ncnc(N)c24)c3F)n1
# Outline: as §1
# nilotinib = compound: Cc1cn(-c2cc(NC(=O)c3ccc(C)c(Nc4nccc(-c5cccnc5)n4)c3)cc(C(F)(F)F)c2)cn1 [nilotinib]
# Outline: as §1
# [2] = compound: Cc1nc(Nc2n[nH]c3c2CN(C(=O)N[C@H](CN(C)C)c2ccccc2)C3(C)C)c2sccc2n1
# Outline: as §1
# dasatinib = compound: Cc1nc(Nc2ncc(C(=O)Nc3c(C)cccc3Cl)s2)cc(N2CCN(CCO)CC2)n1 [dasatinib]
# Outline: as §1
# [3] = compound: Cc1ncc(-c2ccnc(Nc3ccc(S(C)(=O)=O)cc3)n2)n1C(C)C
# Outline: as §1
# [4] = compound: Cn1cc(-c2ccc3c(c2)CCN3C(=O)Cc2cccc(C(F)(F)F)c2)c2c(N)ncnc21
# Outline: as §1
# [5] = compound: Cn1cc(-c2ccc3nnc(C(F)(F)c4ccc5ncccc5c4)n3n2)cn1
# Outline: as §1
# tipifarnib = compound: Cn1cncc1[C@@](N)(c1ccc(Cl)cc1)c1ccc2c(c1)c(-c1cccc(Cl)c1)cc(=O)n2C [tipifarnib]
# Outline: as §1
# mubritinib = compound: FC(F)(F)c1ccc(/C=C/c2nc(COc3ccc(CCCCn4ccnn4)cc3)co2)cc1 [mubritinib]
# Outline: as §1
# [6] = compound: NC(=O)Nc1cc(-c2cccc(F)c2)sc1C(=O)N[C@H]1CCCNC1
# Outline: as §1
# [7] = compound: NC(=O)c1cnc(N[C@@H]2CCCC[C@@H]2N)nc1Nc1cccc(-n2nccn2)c1
# Outline: as §1
# [8] = compound: NC1(c2ccc(-c3nc4ccn5c(=O)[nH]nc5c4cc3-c3ccccc3)cc2)CCC1
# Outline: as §1
# [9] = compound: NCC(=O)Nc1ccc(-n2nc(C(F)(F)F)cc2-c2ccc3c(ccc4ccccc43)c2)cc1
# Outline: as §1
# entinostat = compound: Nc1ccccc1NC(=O)c1ccc(CNC(=O)OCc2cccnc2)cc1 [entinostat]
# Outline: as §1
# vorinostat = compound: O=C(CCCCCCC(=O)Nc1ccccc1)NO [vorinostat]
# Outline: as §1
# citarinostat = compound: O=C(CCCCCCNC(=O)c1cnc(N(c2ccccc2)c2ccccc2Cl)nc1)NO [citarinostat]
# Outline: as §1
# silmitasertib = compound: O=C(O)c1ccc2c(c1)nc(Nc1cccc(Cl)c1)c1ccncc12 [silmitasertib]
# Outline: as §1
# [10] = compound: O=C1NC(=O)C(c2cnc3ccccn23)=C1c1cn2c3c(cc(F)cc13)CN(C(=O)N1CCCCC1)CC2
# Outline: as §1
# [11] = compound: c1cc(OCCN2CCCCC2)cc(-c2n[nH]c3ccc(-c4nnc[nH]4)cc23)c1
# Outline: as §1
# UniProt A5PLN9, sequence (A5PLN9 whole entry, looked up): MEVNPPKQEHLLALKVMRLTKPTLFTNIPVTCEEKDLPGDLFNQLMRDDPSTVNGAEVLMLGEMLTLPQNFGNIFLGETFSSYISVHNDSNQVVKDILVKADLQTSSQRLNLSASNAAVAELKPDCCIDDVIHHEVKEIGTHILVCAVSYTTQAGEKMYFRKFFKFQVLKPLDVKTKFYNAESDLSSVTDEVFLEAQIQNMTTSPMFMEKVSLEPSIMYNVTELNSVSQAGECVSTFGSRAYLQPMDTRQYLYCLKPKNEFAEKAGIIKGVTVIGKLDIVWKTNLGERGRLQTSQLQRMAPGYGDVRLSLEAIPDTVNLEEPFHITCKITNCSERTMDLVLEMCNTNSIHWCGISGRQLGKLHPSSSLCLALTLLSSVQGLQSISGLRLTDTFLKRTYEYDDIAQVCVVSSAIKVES
# UniProt Q9Y2L5, sequence (Q9Y2L5 whole entry, looked up): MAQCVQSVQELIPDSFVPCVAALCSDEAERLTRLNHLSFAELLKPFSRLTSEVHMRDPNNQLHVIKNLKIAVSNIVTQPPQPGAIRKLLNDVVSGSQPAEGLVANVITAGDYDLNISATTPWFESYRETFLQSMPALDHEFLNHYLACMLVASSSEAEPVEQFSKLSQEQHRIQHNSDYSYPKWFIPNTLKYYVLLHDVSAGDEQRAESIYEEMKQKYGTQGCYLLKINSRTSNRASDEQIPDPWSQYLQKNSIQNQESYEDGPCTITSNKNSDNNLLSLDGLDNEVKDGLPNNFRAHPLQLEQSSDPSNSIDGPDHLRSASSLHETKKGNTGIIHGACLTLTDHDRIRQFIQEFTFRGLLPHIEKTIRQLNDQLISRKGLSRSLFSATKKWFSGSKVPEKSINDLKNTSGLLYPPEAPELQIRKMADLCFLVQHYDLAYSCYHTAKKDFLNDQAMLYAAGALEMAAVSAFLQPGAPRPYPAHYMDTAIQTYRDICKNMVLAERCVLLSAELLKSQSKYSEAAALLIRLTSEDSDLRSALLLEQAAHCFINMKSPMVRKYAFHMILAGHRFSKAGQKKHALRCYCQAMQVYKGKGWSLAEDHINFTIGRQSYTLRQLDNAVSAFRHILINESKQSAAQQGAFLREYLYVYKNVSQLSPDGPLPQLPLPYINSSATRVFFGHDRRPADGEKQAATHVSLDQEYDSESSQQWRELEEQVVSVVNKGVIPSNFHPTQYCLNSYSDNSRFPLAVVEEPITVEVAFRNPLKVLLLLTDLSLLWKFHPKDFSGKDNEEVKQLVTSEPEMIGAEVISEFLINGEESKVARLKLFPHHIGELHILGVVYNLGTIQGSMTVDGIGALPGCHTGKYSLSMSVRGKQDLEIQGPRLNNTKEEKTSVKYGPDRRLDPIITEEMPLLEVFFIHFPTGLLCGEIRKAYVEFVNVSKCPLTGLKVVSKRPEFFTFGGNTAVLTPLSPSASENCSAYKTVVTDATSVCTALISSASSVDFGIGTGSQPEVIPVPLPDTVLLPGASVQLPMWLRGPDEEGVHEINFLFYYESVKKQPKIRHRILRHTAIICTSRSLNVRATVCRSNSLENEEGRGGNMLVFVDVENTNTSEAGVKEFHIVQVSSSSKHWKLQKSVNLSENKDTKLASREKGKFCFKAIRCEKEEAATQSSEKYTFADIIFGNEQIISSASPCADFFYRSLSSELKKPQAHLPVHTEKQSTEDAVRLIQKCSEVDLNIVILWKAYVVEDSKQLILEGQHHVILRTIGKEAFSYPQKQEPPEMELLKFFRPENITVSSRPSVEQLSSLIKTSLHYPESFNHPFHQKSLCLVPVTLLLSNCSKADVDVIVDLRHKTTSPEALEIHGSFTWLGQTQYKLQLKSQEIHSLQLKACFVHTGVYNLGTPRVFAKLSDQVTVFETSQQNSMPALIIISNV
# UniProt P51809, sequence (P51809 whole entry, looked up): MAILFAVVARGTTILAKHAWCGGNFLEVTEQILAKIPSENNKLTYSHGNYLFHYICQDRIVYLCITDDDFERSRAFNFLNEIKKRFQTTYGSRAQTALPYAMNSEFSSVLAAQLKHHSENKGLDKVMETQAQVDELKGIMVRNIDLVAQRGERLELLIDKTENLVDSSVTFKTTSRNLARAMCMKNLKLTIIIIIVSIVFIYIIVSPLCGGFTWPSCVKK
# UniProt O14773, sequence (O14773 whole entry, looked up): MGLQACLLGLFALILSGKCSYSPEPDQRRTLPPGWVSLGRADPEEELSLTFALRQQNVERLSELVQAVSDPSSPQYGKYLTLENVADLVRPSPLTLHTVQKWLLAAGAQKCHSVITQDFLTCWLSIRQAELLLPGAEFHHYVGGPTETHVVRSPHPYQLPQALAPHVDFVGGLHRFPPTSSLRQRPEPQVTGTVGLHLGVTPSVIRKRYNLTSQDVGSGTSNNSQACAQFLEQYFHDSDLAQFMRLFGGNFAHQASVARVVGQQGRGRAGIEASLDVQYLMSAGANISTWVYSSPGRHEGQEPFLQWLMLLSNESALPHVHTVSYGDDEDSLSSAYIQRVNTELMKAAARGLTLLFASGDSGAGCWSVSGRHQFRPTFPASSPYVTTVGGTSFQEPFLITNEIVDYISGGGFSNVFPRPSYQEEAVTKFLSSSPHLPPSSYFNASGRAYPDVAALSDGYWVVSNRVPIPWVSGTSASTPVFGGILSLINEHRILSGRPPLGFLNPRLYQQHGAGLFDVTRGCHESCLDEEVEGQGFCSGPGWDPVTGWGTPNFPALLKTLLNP
# UniProt Q8IZ69, sequence (Q8IZ69 whole entry, looked up): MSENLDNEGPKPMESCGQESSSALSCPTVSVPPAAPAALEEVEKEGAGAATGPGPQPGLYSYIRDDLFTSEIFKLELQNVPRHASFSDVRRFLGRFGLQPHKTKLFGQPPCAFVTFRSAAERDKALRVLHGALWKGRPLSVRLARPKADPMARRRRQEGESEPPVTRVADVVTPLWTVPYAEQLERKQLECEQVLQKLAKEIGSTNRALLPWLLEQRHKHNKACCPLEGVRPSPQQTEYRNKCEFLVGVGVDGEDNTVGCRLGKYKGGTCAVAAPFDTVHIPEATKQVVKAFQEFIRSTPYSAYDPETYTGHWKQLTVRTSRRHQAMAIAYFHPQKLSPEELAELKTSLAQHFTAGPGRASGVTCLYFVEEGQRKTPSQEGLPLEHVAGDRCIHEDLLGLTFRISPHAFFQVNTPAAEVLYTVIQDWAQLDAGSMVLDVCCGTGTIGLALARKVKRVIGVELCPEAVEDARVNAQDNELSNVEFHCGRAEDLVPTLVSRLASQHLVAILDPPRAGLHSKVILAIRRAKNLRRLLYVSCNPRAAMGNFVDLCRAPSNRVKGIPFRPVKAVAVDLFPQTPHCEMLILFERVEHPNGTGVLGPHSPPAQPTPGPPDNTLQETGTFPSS
# UniProt Q96AX1, sequence (Q96AX1 whole entry, looked up): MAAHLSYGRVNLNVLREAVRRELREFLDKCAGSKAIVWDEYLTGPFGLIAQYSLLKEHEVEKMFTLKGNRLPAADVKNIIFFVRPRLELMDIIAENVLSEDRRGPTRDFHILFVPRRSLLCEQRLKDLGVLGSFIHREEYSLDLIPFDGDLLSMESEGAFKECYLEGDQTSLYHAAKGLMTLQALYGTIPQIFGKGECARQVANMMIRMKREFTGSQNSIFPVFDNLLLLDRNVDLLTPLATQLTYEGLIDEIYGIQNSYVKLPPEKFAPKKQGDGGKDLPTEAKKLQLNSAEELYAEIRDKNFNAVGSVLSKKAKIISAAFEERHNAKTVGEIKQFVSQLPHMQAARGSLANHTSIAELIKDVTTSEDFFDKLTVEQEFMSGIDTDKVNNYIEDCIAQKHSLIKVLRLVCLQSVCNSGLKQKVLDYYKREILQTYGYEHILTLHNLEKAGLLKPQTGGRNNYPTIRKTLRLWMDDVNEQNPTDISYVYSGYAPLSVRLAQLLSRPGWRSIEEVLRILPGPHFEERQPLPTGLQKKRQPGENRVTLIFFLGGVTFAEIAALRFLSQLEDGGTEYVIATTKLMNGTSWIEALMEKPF
# UniProt Q9UBK9, sequence (Q9UBK9 whole entry, looked up): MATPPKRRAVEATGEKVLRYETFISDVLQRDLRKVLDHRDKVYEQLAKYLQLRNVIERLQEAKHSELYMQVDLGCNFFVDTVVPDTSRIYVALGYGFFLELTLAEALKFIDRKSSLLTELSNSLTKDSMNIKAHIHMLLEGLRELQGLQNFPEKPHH
Target,log2 fold change (bafetinib),log2 fold change [1],log2 fold change (nilotinib),log2 fold change [2],log2 fold change (dasatinib),log2 fold change [3],log2 fold change [4],log2 fold change [5],log2 fold change (tipifarnib),log2 fold change (mubritinib),log2 fold change [6],log2 fold change [7],log2 fold change [8],log2 fold change [9],log2 fold change (entinostat),log2 fold change (vorinostat),log2 fold change (citarinostat),log2 fold change (silmitasertib),log2 fold change [10],log2 fold change [11]
VAMP7 (UniProt P51809),-0.066,0.025,-0.034,-0.04,0.002,0.023,0.017,0.086,-0.04,0.003,-0.029,0.001,-0.176,-0.069,0.009,0.025,0.086,0.027,-0.058,0.026
UXT isoform 2 (UniProt Q9UBK9),0.016,0.036,0.04,-0.068,-0.033,0.001,0.11,0.026,-0.144,0.014,-0.041,-0.067,-0.108,-0.011,0.004,0.047,0.129,-0.033,-0.051,0.007
TPP1 (UniProt O14773),-0.48 (active),0.007,0.008,-0.031,-0.051,0.022,-0.025,0,0.049,-0.001,-0.036,-0.037,-0.174,-0.08,0.036,0.031,0.035,-0.036,-0.014,-0.091
TRAPPC8 (UniProt Q9Y2L5),-0.037,0.044,-0.055,-0.04,-0.133,0.059,0,0.004,-0.013,0.045,-0.039,-0.082,-0.168,-0.028,0.042,0.053,0.051,0.07,-0.016,-0.205
TRAPPC13 isoform 5 (UniProt A5PLN9),0.11,0.149,-0.019,0,-0.346 (active),-0.056,0.002,-0.112,-0.011,0.057,-0.01,-0.248,-0.269,-0.148,0.045,0.079,0.136,0.017,-0.016,-0.13
VPS33A (UniProt Q96AX1),-0.066,0.091,-0.071,-0.124,-0.123,-0.039,-0.019,-0.094,-0.064,0.098,0.012,-0.121,-0.191,-0.084,0.05,0.051,0.063,0.019,0.029,-0.059
TRMT2A (UniProt Q8IZ69),0.059,-0.001,0.021,-0.048,-0.019,-0.064,0,0.009,0.03,-0.005,-0.031,-0.128,-0.091,-0.003,0.022,0.03,-0.03,-0.003,0.018,-0.062
TOE1 (UniProt Q96GM8),0.301,0.033,0.152,0.178,0.097,0.017,-0.113,-0.072,-0.036,0.111,0.09,-0.011,0.104,-0.01,-0.038,-0.047,0.011,0.026,0.122,-0.18
